High-throughput results from PubChem BioAssay.
The list is not random: actives were taken first. Their share in the collection is about 12%.
SARS PLP yeast: blocks SARS-CoV papain-like protease in a yeast assay | Potency, µM (series often up to 32.9 µM), for the others: at the highest dose activity, positive = growth rescue, usual class: activators | S. cerevisiae expressing SARS-CoV PLpro, growth rescue | AID 485353 | hit rate 0.19% among 330,000; calls by dose curve; further: 0% is about no effect; nearly all actives have a fitted effect of over 55% in size
Sm TGR inh: S. mansoni TGR enzyme inhibition | Potency, µM (series often up to 114 µM), without a hit: top-dose activity change, negative = inhibition, hits mostly inhibitors | purified TGR, DTNB reduction, TNB absorbance 405 nm | AID 485364 | hit rate 3% among 360,000; further: on the % scale 0 is the no-effect control and ±100 the full control effect; nearly all actives have a fitted effect of over 60% in size
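TGR 20 nM + NADPH 100 uM (dispensed conc.), cpd preinc 15 min RT; start with NADPH (500 uM addition) then DTNB (15 mM addition). Kinetic TNB absorbance, 405 nm filter. Four-parameter Hill fit across titration.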
AmpC no deterg: AmpC beta-lactamase inhibition without detergent; P00811; AmpC nitrocefin hydrolysis, absorbance 480 nm, 0.0001% Triton; Potency, µM (highest dose often 57.1 µM), inactives show top-dose activity change, negative = inhibition, most hits filed as inhibitors; hit rate 0.52% among 330,000; AID 485341;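 further: plate controls were no compound for no effect and no enzyme for full effect; nearly all actives have a fitted effect of over 20% in size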
Target sequence (P00811 whole entry, looked up): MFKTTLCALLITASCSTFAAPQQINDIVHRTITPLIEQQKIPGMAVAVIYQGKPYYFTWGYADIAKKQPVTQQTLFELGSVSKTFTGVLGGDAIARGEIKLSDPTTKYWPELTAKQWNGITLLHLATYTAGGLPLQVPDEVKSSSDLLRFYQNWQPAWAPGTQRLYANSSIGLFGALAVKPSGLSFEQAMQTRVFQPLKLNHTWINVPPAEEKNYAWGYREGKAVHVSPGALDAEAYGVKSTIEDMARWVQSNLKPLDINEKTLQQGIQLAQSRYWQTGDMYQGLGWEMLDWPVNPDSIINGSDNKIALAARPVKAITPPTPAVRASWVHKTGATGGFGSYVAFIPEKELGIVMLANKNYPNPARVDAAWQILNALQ
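AmpC (5.3 nM in the dispensed reagent) in 20 mM phosphate pH 7.0 with 0.01% (detergent screen) or 0.0001% Triton X-100 was preincubated with compounds for 15 min at room temperature. Nitrocefin was then added from an 800 uM solution, and hydrolysis was followed at 480 nm.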
Pf growth 96h: P. falciparum growth inhibition at 96 hour, primary screen for plastid delayed-death inhibitors. P. falciparum luciferase reporter growth, 96 h. Potency, µM (doses to about 28.7 µM), for the others: at the highest dose activity change, negative = inhibition, hits mostly inhibitors. hit rate 6.9% among 320,000. AID 504834; further: on the % scale 0 is the no-effect control and ±100 the full control effect
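96 h incubation, 37 C, 5% CO2, of luciferase-reporter P. falciparum-infected RBCs (2% hematocrit, 0.05% parasitemia final) with test compounds; endpoint luminescence.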
AmpC inh detg: blocks E. coli AmpC beta-lactamase in detergent assay; hit rate 0.041% among 370,000; P00811; Potency, µM (top dose mostly 114 µM), for inactives: top-dose activity change, negative = inhibition, hits mostly inhibitors; AmpC hydrolysis of nitrocefin, absorbance 480 nm, 0.01% Triton;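 further: 0% = no-compound wells and -100% = no-enzyme wells; nearly all actives have a fitted effect of over 25% in size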
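AmpC (5.3 nM in the dispensed reagent) in 20 mM phosphate pH 7.0 with 0.01% (detergent screen) or 0.0001% Triton X-100 was preincubated with compounds for 15 min at room temperature. Nitrocefin was then added from an 800 uM solution, and hydrolysis was followed at 480 nm.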
Pf growth 48h: P. falciparum growth inhibition at 48 hours (one generation) | Potency, µM (doses to about 28.7 µM), without a hit: at the highest dose activity change, negative = inhibition, actives largely listed as inhibitors | P. falciparum luciferase growth in erythrocytes, 48 h | hit rate 5.9% among 310,000; further: on the % scale 0 is the no-effect control and ±100 the full control effect
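A one-generation exposure of luciferase-tagged malaria parasites in RPMI 1640/Albumax erythrocyte culture, 37 C and 5% CO2. Inhibition is inferred from decreased luminescence after adding detection reagent.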
Starred values were filed as active, the others as inactive; ? = inconclusive; . = not tested or not shown; [ ] = remark or other dose. Unless noted, the call rests on the fitted dose curve; in most records, active means well fitted curve in the direction sought with a large enough effect; inconclusive means small, poorly fitted or top-dose-only effect, or another doubt; inactive means no such curve, though single readings can be large; an effect the other way counts as inactive or inconclusive. Potency means the concentration at half of the fitted maximal effect.

SMILES | SARS PLP yeast | Sm TGR inh | AmpC no deterg | Pf growth 96h | AmpC inh detg | Pf growth 48h
CSCCC1Nc2ccc(S(=O)(=O)N3CCOCC3)cc2NC1=O (stereo unspecified) | 3% | 50µM* | -11% | 10µM* | -18% | -24%
O=C(COc1ccccc1F)Nc1ccc2nc(SCC(=O)N3CCOCC3)sc2c1 | . | -2% | . | . | 19% | .
CC(=O)N1[C@H](Cc2ccccc2)C=C[C@]1(C)C(=O)NCc1ccc(C)o1 | ? | 8.9µM* | 132% | ? | -6% | -20%
C[C@@H]1C[C@@H]([C@H](O)CC2CC(=O)NC(=O)C2)C(=O)[C@@H](C)C1 | 5% | -21% | -5% | 0.1µM* | 3% | 0.1µM*
Cc1nc(N2CCOCC2)nc(Oc2ccccc2)c1[N+](=O)[O-] | -1% | 7.1µM* | 0% | 3% | 5% | -5%
COc1ccc(C2CC(=O)c3cnc(NC(=O)c4ccco4)nc3C2)cc1 (stereo unspecified) | 0% | -15% | 28% | 28% | 1% | 6%
Nc1c(S(=O)(=O)c2ccccc2)c2nc3ccccc3nc2n1Cc1ccco1 | -7% | 18µM* | -50% | 12µM* | 0% | ?
O=C(CNC(=O)c1[nH]cnc1C(=O)NC(c1ccccc1)c1ccccc1)OCc1ccccc1 | 7% | -4% | -26% | 1.9µM* | -24% | ?
CCCOC(=O)c1c(N)n(Cc2cccs2)c2nc3ccccc3nc12 | -10% | -11% | -57% | 7.4µM* | ? | .
N=c1c[n+](N2CCOCC2)[n-]o1 | 4% | 22µM* | -21% | 3% | -6% | -6%
COCCN(C(=O)Cn1c(C(F)(F)F)nc2ccccc21)c1c(N)n(Cc2ccccc2)c(=O)[nH]c1=O | 11% | 6% | -7% | 15µM* | 2% | ?
O=C(c1ccccc1Br)N1CCc2c([nH]c3ccccc23)C1 | -1% | 5% | -4% | 34% | 1% | -3%
NS(=O)(=O)c1ccc(NC(=O)c2ccc3c(c2)CCN3S(=O)(=O)c2ccccc2)cc1 | -10% | -15% | -51% | 4% | -16% | -22%
Cc1ccc2c(c1)c1c(c(=O)n(-c3cccc(Cl)c3)c(=O)n1CC(=O)NCCC1=CCCCC1)n2C | . | 7% | . | . | -5% | .
COc1cccc(CN2CCN(c3cccc(C(F)(F)F)c3)CC2)c1OC | 3% | 1% | 42% | . | -4% | -29%
COc1ccc(CNC(=O)C2CCC(=O)N(CC3CCCCC3)C2)cc1 (stereo unspecified) | 0% | 0% | -15% | 2.3µM* | 8% | -7%
CC1(C)CC(=O)C(C2C3=C(CC(C)(C)CC3=O)Oc3ccc4ccccc4c32)C(=O)C1 (stereo unspecified) | 0% | . | 0% | 37% | 4% | ?
CC(C)COc1ccc(C(=O)Nc2cc(S(=O)(=O)N3CCOCC3)ccc2N2CCCC2)cc1 | 3% | -2% | -17% | ? | 8% | 8.3µM*
COc1ccc(C(=O)C2CCCN(Cc3cccn3-c3ccccn3)C2)cc1F (stereo unspecified) | -1% | -2% | 66% | -11% | 2% | 9.3µM*
O=C(CN1C(=O)COc2ccc(S(=O)(=O)N3CCOCC3)cc21)NCc1ccc(Cl)cc1 | . | 6% | . | . | 9% | .
Cc1c(C)c2c(OCC(=O)NCC(O)c3ccccc3)cc3c(c2oc1=O)CCC(C)(C)O3 (stereo unspecified) | 2% | -18% | -18% | 4.7µM* | -5% | ?
CC(C)C[C@H](NC(=O)c1[nH]cnc1C(=O)N[C@@H](Cc1ccccc1)C(=O)OC(C)(C)C)C(=O)OCc1ccccc1 | 4% | -2% | -5% | 95% | -21% | ?
CCCCC(=O)Nc1ccc(C(=O)OC2CCCCC2)cc1 | -21% | 8% | -17% | . | ? | 10µM*
O=C(Nc1cccnc1)c1ccc(F)cc1 | -30% | 1% | -15% | 9% | -5% | 18%
CCn1c(=O)n(CC)c2cc(N3CCCCC3)c(NC(=O)Nc3ccccc3Cl)cc21 | . | -17% | . | . | -1% | .
SMILES | SARS PLP yeast | Sm TGR inh | AmpC no deterg | Pf growth 96h | AmpC inh detg | Pf growth 48h
CSc1ccc(C(=O)C2CCCN(C(=O)c3nn(C)c(=O)c4ccccc34)C2)cc1 (stereo unspecified) | -2% | 14µM* | -7% | 15% | ? | 16%
Cc1cccc(C)c1OCC(=O)Nc1ccccc1N1CCCCC1 | -12% | 11% | -12% | ? | -8% | 12µM*
COc1cc([N+](=O)[O-])c(OC)cc1SCc1n[nH]c(=S)n1-c1ccc(F)cc1 | 1% | 10% | -5% | 1.7µM* | -3% | -27%
Cc1onc(-c2ccccc2)c1C(=O)OCC(=O)N(C)c1c(N)n(Cc2ccccc2)c(=O)[nH]c1=O | -4% | 3% | 98% | 12µM* | 0% | ?
CC1=C(n2nnc([N+](=O)[O-])n2)C(c2cccnc2)C(C#N)=C(N)O1 (stereo unspecified) | 27% | ? | -22% | ? | -11% | 13µM*
NS(=O)(=O)c1ccc(-c2ccc(/C=N/NC(=O)c3ccccc3O)o2)cc1 | 1% | -16% | -38% | 18% | 2% | ?
Cc1cccc(NC(=O)c2ccco2)c1C | 4% | -21% | -5% | 10µM* | ? | 4%
C[C@H](NC(=O)c1nc[nH]c1C(=O)N[C@@H](C)C(=O)OC(C)(C)C)C(=O)OCc1ccccc1 | -3% | 5% | 82% | 1% | -12% | -2%
CC(Sc1ncc(S(=O)(=O)c2ccc(C(C)C)cc2)c(N)n1)C(=O)Nc1ccccc1 (stereo unspecified) | . | ? | . | . | 0% | .
O=Cc1ccccc1-n1cccn1 | 2% | -11% | -7% | 17% | 1% | 21%
CCCCCCN1C(=O)C(O)=C(C(C)=O)C1c1ccccc1[N+](=O)[O-] (stereo unspecified) | 0% | . | -14% | ? | 4% | -23%
Cc1cc(-c2ccc(C)c(S(=O)(=O)N(C)c3ccc(C)c(C)c3)c2)on1 | . | 6% | . | . | 3% | .
COc1cccc(NC(=O)COc2cccc3c2CCNC3=O)c1 | -1% | 0% | -12% | ? | -12% | -4%
CN1CCc2nc(SCCOc3ccccc3)c(C#N)cc2C1 | -8% | ? | 42% | . | -5% | -12%
O=C(N[C@@H](Cc1ccccc1)C(=O)OCc1ccccc1)c1nc[nH]c1C(=O)NC(c1ccccc1)c1ccccc1 | -1% | 7% | -15% | 9.3µM* | 4% | 1.3µM*
Cc1ccc(C)c(OCC(=O)N2CCN(Cc3ccc4c(c3)OCO4)CC2)c1 | -1% | 56µM* | -1% | 4% | 1% | 28%
